Laboratory results published in the supplement of paper PMC10338343.
± gives the standard deviation.

Test system: MILI (PIWIL2) piRISC loaded with L1MC piRNA (26 nt)
Test: pre-steady-state target cleavage rate (min^-1); guide: L1MC piRNA 5'p-UAACUAAAUACUAUGCAAGCUGUAGG; MIWI and MILI are mouse PIWI proteins and EfPiwi is from a freshwater sponge; tags in brackets are library labels; higher = faster piRNA-guided slicing of the target
Summary of the method: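 A transcribed, DNA-blocked target RNA library […] was incubated at 33 °C for 0–8 or 0–960 min with 1 nM active affinity-purified piRISC carrying one synthetic guide, in HEPES–potassium acetate buffer with or without 500 nM GTSF1 partner protein. Uncleaved targets were then sequenced and normalised to depth and to weakly complementary targets. Data from three trials were pooled, with k3 capped at 0.0001 min^-1, and a burst-and-steady-state fit yielded the pre-steady-state cleavage rate.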

[1] = auxiliary factor: 500 nM mouse GTSF1
[2] = auxiliary factor: none (no GTSF1)
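Further: 1 nM active piRISC with 0.1 nM target library at 33 °C single turnover.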

Sequence: UCCUCCUACAGCUGCAUAGUAUUUAGUUA
- pre-steady-state target cleavage rate [1]: 0.275 ± 0.018
- pre-steady-state target cleavage rate [2]: 0.00792 ± 0.0023

Sequence: UCCUGGAACAGCUUGAUAGUAUUUAGUUA
- pre-steady-state target cleavage rate [1]: 0.11 ± 0.013
- pre-steady-state target cleavage rate [2]: 0.00612 ± 0.0022

Sequence: UCCUGGAUCAGCUUGCUUUGUAUUUAGUUA
- pre-steady-state target cleavage rate [1]: 0.11 ± 0.015
- pre-steady-state target cleavage rate [2]: 0.0038 ± 0.0028

Sequence: UCCUGGAUGUCGUUGCCUAGUAUUUAGUUA
- pre-steady-state target cleavage rate [1]: 0.0556 ± 0.0094
- pre-steady-state target cleavage rate [2]: 0.00949 ± 0.0028

Sequence: UCCUGGUACAGCUUGCAUAGUAUUUCAGUUA
- pre-steady-state target cleavage rate [1]: 0.21 ± 0.078
- pre-steady-state target cleavage rate [2]: 0.00397 ± 0.0039

Sequence: UCCUGGAUCAGCUAGCAUAGUAUAUAGUUA
- pre-steady-state target cleavage rate [1]: 0.22 ± 0.02
- pre-steady-state target cleavage rate [2]: 0.00644 ± 0.0023

Sequence: UCCUGGAUGAGCUUGCAAUGUAUUUAGUUA
- pre-steady-state target cleavage rate [1]: 0.0269 ± 0.0097
- pre-steady-state target cleavage rate [2]: 0.00445 ± 0.0026

Sequence: UCCUGGAUGUCGAUGCAUAGUAUUUAGGUUA
- pre-steady-state target cleavage rate [1]: 0.0911 ± 0.016
- pre-steady-state target cleavage rate [2]: 0.00466 ± 0.0031

Sequence: UCCUGGUACAGCUUGCAUAGUCUUUAGUUA
- pre-steady-state target cleavage rate [1]: 0.152 ± 0.025
- pre-steady-state target cleavage rate [2]: 0.00831 ± 0.003

Sequence: UCCUGGAACAGCUAGGAUAGUAUUUAGUUA
- pre-steady-state target cleavage rate [1]: 0.26 ± 0.016
- pre-steady-state target cleavage rate [2]: 0.00746 ± 0.002

Sequence: UCCUGGAUGUGCUUGCAUAGUAAUUUAGUUA
- pre-steady-state target cleavage rate [1]: 0.0286 ± 0.01
- pre-steady-state target cleavage rate [2]: 0.0056 ± 0.0026

Sequence: UCCUGGAUCAGCUUGCAUAGUAUUAACUUA
- pre-steady-state target cleavage rate [1]: 0.0348 ± 0.011
- pre-steady-state target cleavage rate [2]: 0.00289 ± 0.0028

Sequence: UCCUGGAUGUCCUUGGAUAGUUUUUAGUUA
- pre-steady-state target cleavage rate [1]: 0.0144 ± 0.0045
- pre-steady-state target cleavage rate [2]: 0.00344 ± 0.0027

Sequence: UCCUGGAUGUGCAAGCAUAGUAUUUAGUUA
- pre-steady-state target cleavage rate [1]: 0.055 ± 0.012
- pre-steady-state target cleavage rate [2]: 0.00481 ± 0.0026

Sequence: UCCUGGAUGAGCUUGCAAAGUAUUUUGUUA
- pre-steady-state target cleavage rate [1]: 0.0703 ± 0.019
- pre-steady-state target cleavage rate [2]: 0.00392 ± 0.0026

Sequence: UCCUGGAUGUGGUUGCAUAGAAUUUAGUUA
- pre-steady-state target cleavage rate [1]: 0.0151 ± 0.0063
- pre-steady-state target cleavage rate [2]: 0.00318 ± 0.0028

Sequence: UCCUGGAUGUCCUUGCAUAGUAUUUAGUGA
- pre-steady-state target cleavage rate [1]: 0.0966 ± 0.018
- pre-steady-state target cleavage rate [2]: 0.00382 ± 0.0024

Sequence: UCCUGGAUGUCCUUGCAUAGUGAUUUAGUUA
- pre-steady-state target cleavage rate [1]: 0.0104 ± 0.0052
- pre-steady-state target cleavage rate [2]: 0.00503 ± 0.0028

Sequence: UCCUGGAUGUGCUAGCAUAGUAUUUUGUUA
- pre-steady-state target cleavage rate [1]: 0.0587 ± 0.011
- pre-steady-state target cleavage rate [2]: 0.00334 ± 0.0025

Sequence: UCCUGGUACACGUUGCAUAGUAUUUAGUUA
- pre-steady-state target cleavage rate [1]: 0.19 ± 0.045
- pre-steady-state target cleavage rate [2]: 0.0113 ± 0.0051

Sequence: UCCUGGAUGUCGAACCAAUGUAUUUAGUUA
- pre-steady-state target cleavage rate [1]: < 0.0001
- pre-steady-state target cleavage rate [2]: < 0.0001

Sequence: UCCUGGAUGUGCAUGCAUAGUAUUUAGUAA
- pre-steady-state target cleavage rate [1]: 0.121 ± 0.017
- pre-steady-state target cleavage rate [2]: 0.00467 ± 0.0026

Sequence: UCCUGGAUGUGCUUGCUUAGUAUUUAGUUA
- pre-steady-state target cleavage rate [1]: 0.094 ± 0.013
- pre-steady-state target cleavage rate [2]: 0.0114 ± 0.0031

Sequence: UCCUGGAUGUGCAUGCAUACUAUUUAGUUA
- pre-steady-state target cleavage rate [1]: 0.0253 ± 0.0066
- pre-steady-state target cleavage rate [2]: 0.00586 ± 0.0023

Sequence: UCCUGGUUCUGCUUGCAUAGUAUUUAGUUA
- pre-steady-state target cleavage rate [1]: 0.186 ± 0.024
- pre-steady-state target cleavage rate [2]: 0.00814 ± 0.0033

Sequence: UCCUGGUACAGCAACCAUAGUAUUUAGUUA
- pre-steady-state target cleavage rate [1]: 0.286 ± 0.042
- pre-steady-state target cleavage rate [2]: 0.00442 ± 0.0027

Sequence: UCCUGGAUGUCGAAGCAUGGUAUUUAGUUA
- pre-steady-state target cleavage rate [1]: 0.0111 ± 0.0048
- pre-steady-state target cleavage rate [2]: 0.00436 ± 0.0021

Sequence: UCCUGCUUCAGCUUGCAUAGUAUUUAGAUA
- pre-steady-state target cleavage rate [1]: 0.165 ± 0.025
- pre-steady-state target cleavage rate [2]: 0.00373 ± 0.002

Sequence: UCCUGGAUGUGCUUGCUUAGUAAUUAGUUA
- pre-steady-state target cleavage rate [1]: 0.0601 ± 0.0087
- pre-steady-state target cleavage rate [2]: 0.00576 ± 0.0023

Sequence: UCCUGGAUGUCGUUGCAUAGUAUUUGAGUUA
- pre-steady-state target cleavage rate [1]: 0.145 ± 0.034
- pre-steady-state target cleavage rate [2]: 0.00339 ± 0.0032

Sequence: UCCUGGUAGAGCUUGCAUAGUAUUUAGUAA
- pre-steady-state target cleavage rate [1]: 0.206 ± 0.013
- pre-steady-state target cleavage rate [2]: 0.0096 ± 0.0028

Sequence: UCCUGGAUGAGCUUGCACAGUAUUUAGUUA
- pre-steady-state target cleavage rate [1]: 0.172 ± 0.014
- pre-steady-state target cleavage rate [2]: 0.00869 ± 0.0031

Sequence: UCCUGGAUGUCGAUGGCAUAGUAUUUAGUUA
- pre-steady-state target cleavage rate [1]: 0.0677 ± 0.014
- pre-steady-state target cleavage rate [2]: 0.00792 ± 0.003

Sequence: UCCUGGAUGAGGUAGCAUAGUAUUUAGUUA
- pre-steady-state target cleavage rate [1]: 0.0611 ± 0.0091
- pre-steady-state target cleavage rate [2]: 0.00664 ± 0.0022

Sequence: UCCUGGAUGUCCAUGCAUAGUAUAUAGUUA
- pre-steady-state target cleavage rate [1]: 0.0181 ± 0.0064
- pre-steady-state target cleavage rate [2]: 0.00373 ± 0.0026

Sequence: UCCUGGAUGUCGAUGCAUAGUAUGUUAGUUA
- pre-steady-state target cleavage rate [1]: 0.0347 ± 0.0076
- pre-steady-state target cleavage rate [2]: 0.00559 ± 0.0031

Sequence: UCCUCCUACAGCAUUGCAUAGUAUUUAGUUA
- pre-steady-state target cleavage rate [1]: 0.228 ± 0.014
- pre-steady-state target cleavage rate [2]: 0.00746 ± 0.0025

Sequence: UCCUGGAACAGCAUGGAUAGUAUUUAGUUA
- pre-steady-state target cleavage rate [1]: 0.243 ± 0.016
- pre-steady-state target cleavage rate [2]: 0.00742 ± 0.0028

Sequence: UCCUGGAUGAGCUAGCAAAGUAUUUAGUUA
- pre-steady-state target cleavage rate [1]: 0.0455 ± 0.0079
- pre-steady-state target cleavage rate [2]: 0.00456 ± 0.0024

Sequence: UCCUGGAUGAGCUUGCUUAGUUUUUAGUUA
- pre-steady-state target cleavage rate [1]: 0.0134 ± 0.0052
- pre-steady-state target cleavage rate [2]: 0.00418 ± 0.0026

Sequence: UCCUGGAUCAGCUUGCUUAGUAUUUAGUAA
- pre-steady-state target cleavage rate [1]: 0.218 ± 0.012
- pre-steady-state target cleavage rate [2]: 0.00347 ± 0.0021

Sequence: UCCUGCUACAGCUUGCAUUGUAUAUAGUUA
- pre-steady-state target cleavage rate [1]: 0.194 ± 0.028
- pre-steady-state target cleavage rate [2]: 0.00483 ± 0.0018

Sequence: UCCUCCUACAGCUUGCUUAGUUUUUAGUUA
- pre-steady-state target cleavage rate [1]: 0.0513 ± 0.01
- pre-steady-state target cleavage rate [2]: 0.00379 ± 0.0023

Sequence: UCCUGGAUGUCGAAGGCAUAGUAUUUAGUUA
- pre-steady-state target cleavage rate [1]: 0.0371 ± 0.0065
- pre-steady-state target cleavage rate [2]: 0.00443 ± 0.0024

Sequence: UCCUGGUACAGCUUGCUAGUAUUUAGUUA
- pre-steady-state target cleavage rate [1]: 0.0128 ± 0.0057
- pre-steady-state target cleavage rate [2]: 0.00634 ± 0.002

Sequence: UCCUCCUACAGCUUGCAUAGUAUUUAGUAUA
- pre-steady-state target cleavage rate [1]: 0.258 ± 0.028
- pre-steady-state target cleavage rate [2]: 0.00757 ± 0.0027

Sequence: UCCUGGAUGAGGAAGCAUAGUAUUUAGUUA
- pre-steady-state target cleavage rate [1]: 0.0519 ± 0.012
- pre-steady-state target cleavage rate [2]: 0.00494 ± 0.0027

Sequence: UCCUGGAUGUCGAUGCAUAGUAUUUAGUCA
- pre-steady-state target cleavage rate [1]: 0.111 ± 0.02
- pre-steady-state target cleavage rate [2]: 0.00347 ± 0.0027

Sequence: UCCUGGAUGUCGAUGCGUAGUAUUUAGUUA
- pre-steady-state target cleavage rate [1]: 0.0121 ± 0.0036
- pre-steady-state target cleavage rate [2]: 0.00501 ± 0.0024

Sequence: UCCUGGAUGUCGUUGCAAAGUAUAUAGUUA
- pre-steady-state target cleavage rate [1]: 0.0166 ± 0.0054
- pre-steady-state target cleavage rate [2]: 0.00471 ± 0.0027

Sequence: UCCUGGAUGUGCUUGAUAGUAUUUAGUUA
- pre-steady-state target cleavage rate [1]: 0.00721 ± 0.0036
- pre-steady-state target cleavage rate [2]: 0.00463 ± 0.002

Sequence: UCCUGGUACAGCUUGCAUAGUGAUUUAGUUA
- pre-steady-state target cleavage rate [1]: 0.0336 ± 0.01
- pre-steady-state target cleavage rate [2]: 0.00917 ± 0.0038

Sequence: UCCUGGAUCAGCUUGCAAAGUAAUUAGUUA
- pre-steady-state target cleavage rate [1]: 0.0974 ± 0.011
- pre-steady-state target cleavage rate [2]: 0.00502 ± 0.0023

Sequence: UCCUGGAUGAGCUAGCAUAGUAAUUAGUUA
- pre-steady-state target cleavage rate [1]: 0.131 ± 0.018
- pre-steady-state target cleavage rate [2]: 0.00472 ± 0.0025

Sequence: UCCUGGAUCAGCUAGCAUUGUAUUUAGUUA
- pre-steady-state target cleavage rate [1]: 0.107 ± 0.014
- pre-steady-state target cleavage rate [2]: 0.00287 ± 0.0024

Sequence: UCCUGGUACAGCUUCGUUAGUAUUUAGUUA
- pre-steady-state target cleavage rate [1]: 0.128 ± 0.013
- pre-steady-state target cleavage rate [2]: 0.00406 ± 0.0022

Sequence: UCCUGGAUGUCGUUGCAUAGUAUUCUAGUUA
- pre-steady-state target cleavage rate [1]: 0.18 ± 0.045
- pre-steady-state target cleavage rate [2]: 0.00434 ± 0.0027

Sequence: UCCUGGAUGACCUUGCUUAGUAUUUAGUUA
- pre-steady-state target cleavage rate [1]: 0.114 ± 0.019
- pre-steady-state target cleavage rate [2]: 0.00599 ± 0.0028

Sequence: UCCUGGAUGUGCUUGCAAAGUAUUUACUUA
- pre-steady-state target cleavage rate [1]: 0.0114 ± 0.0052
- pre-steady-state target cleavage rate [2]: 0.00362 ± 0.0028

Sequence: UCCUGGAUGUCCUUGCAUAGAUUUUAGUUA
- pre-steady-state target cleavage rate [1]: 0.0121 ± 0.0046
- pre-steady-state target cleavage rate [2]: 0.00402 ± 0.0018
